# Reference: ChEMBL document CHEMBL1961873, “Compounds: GSK PKIS; Assays: Nanosyn kinase panel” (2012)
# Legend:
# [1] = biological target: T1, 3-phosphoinositide-dependent protein kinase 1 (Homo sapiens) (UniProt O15530); conditions: at 0.1 µM;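 further: values are mean inhibition of PDK1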
# T1 sequence (whole entry): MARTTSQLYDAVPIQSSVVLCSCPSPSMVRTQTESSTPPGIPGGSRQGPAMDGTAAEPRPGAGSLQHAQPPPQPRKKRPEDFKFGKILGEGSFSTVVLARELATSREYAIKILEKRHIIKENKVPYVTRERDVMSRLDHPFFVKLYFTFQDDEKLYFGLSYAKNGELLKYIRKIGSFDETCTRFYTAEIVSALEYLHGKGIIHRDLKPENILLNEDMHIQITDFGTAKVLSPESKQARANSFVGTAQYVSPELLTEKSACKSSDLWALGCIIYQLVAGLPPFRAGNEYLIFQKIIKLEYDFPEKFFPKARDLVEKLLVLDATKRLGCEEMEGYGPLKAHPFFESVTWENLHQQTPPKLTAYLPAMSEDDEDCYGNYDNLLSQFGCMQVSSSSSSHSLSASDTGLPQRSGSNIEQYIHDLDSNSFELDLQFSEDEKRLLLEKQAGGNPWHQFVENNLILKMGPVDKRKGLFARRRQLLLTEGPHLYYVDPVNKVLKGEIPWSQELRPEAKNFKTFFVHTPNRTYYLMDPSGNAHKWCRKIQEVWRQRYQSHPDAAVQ
# [2] = biological target: cAMP-dependent protein kinase catalytic subunit alpha (Homo sapiens) (UniProt P17612); conditions: at 0.1 µM
# [3] = biological target: cAMP-dependent protein kinase catalytic subunit alpha (Homo sapiens) (UniProt P17612); conditions: at 1 µM
# [4] = biological target: Protein kinase C alpha type (Homo sapiens) (UniProt P17252); conditions: at 0.1 µM
# [5] = biological target: Protein kinase C alpha type (Homo sapiens) (UniProt P17252); conditions: at 1 µM
# [6] = biological target: Protein kinase C beta type (Homo sapiens) (UniProt P05771); conditions: at 0.1 µM
# Sequence of Protein kinase C beta type (Homo sapiens) (P05771 2-671 limits assumed): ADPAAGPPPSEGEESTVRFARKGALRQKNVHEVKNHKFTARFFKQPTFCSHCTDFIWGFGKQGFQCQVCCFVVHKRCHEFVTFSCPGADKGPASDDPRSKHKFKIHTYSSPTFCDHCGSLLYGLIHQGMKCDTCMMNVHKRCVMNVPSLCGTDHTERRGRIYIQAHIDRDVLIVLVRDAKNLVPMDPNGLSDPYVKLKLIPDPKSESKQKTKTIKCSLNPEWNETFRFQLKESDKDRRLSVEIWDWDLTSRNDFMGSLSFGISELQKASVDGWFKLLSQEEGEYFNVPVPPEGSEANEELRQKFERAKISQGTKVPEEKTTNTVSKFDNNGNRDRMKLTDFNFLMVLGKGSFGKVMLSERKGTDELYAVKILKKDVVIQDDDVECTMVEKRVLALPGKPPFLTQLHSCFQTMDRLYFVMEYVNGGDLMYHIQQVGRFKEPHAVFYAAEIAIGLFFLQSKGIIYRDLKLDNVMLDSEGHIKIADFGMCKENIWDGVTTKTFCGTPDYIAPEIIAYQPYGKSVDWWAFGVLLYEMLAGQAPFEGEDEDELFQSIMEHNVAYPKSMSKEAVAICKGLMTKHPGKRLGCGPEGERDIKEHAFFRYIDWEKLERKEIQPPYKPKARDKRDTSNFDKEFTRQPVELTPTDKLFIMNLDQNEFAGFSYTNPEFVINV
# [7] = biological target: Protein kinase C beta type (Homo sapiens) (UniProt P05771); conditions: at 1 µM
# [8] = biological target: Protein kinase C eta type (Homo sapiens) (UniProt P24723); conditions: at 0.1 µM
# Sequence of Protein kinase C eta type (Homo sapiens) (P24723 whole entry): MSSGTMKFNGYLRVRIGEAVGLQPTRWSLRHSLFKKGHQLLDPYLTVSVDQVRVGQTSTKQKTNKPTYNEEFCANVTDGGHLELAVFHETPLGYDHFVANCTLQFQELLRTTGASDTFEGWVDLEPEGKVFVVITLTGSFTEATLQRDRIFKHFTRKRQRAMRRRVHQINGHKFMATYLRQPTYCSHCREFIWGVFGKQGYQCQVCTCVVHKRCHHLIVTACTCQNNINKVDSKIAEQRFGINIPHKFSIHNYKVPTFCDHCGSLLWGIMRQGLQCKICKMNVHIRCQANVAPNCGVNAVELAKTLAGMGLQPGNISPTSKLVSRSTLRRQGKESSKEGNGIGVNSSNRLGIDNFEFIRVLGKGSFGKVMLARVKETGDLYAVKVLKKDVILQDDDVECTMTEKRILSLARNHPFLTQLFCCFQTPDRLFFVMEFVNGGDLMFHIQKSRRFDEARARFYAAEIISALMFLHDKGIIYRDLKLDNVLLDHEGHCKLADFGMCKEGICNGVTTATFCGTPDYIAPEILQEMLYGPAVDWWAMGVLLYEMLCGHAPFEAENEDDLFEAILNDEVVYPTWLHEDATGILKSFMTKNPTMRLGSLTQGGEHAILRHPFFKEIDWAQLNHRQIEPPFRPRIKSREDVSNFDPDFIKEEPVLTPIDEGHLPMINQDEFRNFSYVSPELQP
# [9] = biological target: Protein kinase C eta type (Homo sapiens) (UniProt P24723); conditions: at 1 µM
# [10] = biological target: Protein kinase C gamma type (Homo sapiens) (UniProt P05129); conditions: at 0.1 µM
# [11] = biological target: Protein kinase C gamma type (Homo sapiens) (UniProt P05129); conditions: at 1 µM
# [12] = biological target: T2, Protein kinase C iota type (Homo sapiens) (UniProt P41743); conditions: at 0.1 µM
# T2 sequence (whole entry): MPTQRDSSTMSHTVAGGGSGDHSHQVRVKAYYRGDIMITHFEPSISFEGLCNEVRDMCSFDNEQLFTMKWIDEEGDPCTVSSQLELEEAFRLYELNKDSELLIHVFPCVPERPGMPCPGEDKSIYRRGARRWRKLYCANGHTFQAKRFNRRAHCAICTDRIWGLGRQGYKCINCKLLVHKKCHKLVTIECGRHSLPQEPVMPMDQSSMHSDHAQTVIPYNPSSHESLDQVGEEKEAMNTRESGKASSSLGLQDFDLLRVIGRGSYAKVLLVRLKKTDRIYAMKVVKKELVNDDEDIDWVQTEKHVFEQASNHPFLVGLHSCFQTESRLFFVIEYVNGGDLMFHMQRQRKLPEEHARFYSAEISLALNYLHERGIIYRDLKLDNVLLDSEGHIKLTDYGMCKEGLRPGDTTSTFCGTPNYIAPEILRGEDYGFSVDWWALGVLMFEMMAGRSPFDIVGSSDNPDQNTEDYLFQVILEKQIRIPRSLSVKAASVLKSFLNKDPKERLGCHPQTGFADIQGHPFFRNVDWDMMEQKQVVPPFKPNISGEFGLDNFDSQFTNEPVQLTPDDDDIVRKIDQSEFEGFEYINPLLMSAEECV
# [13] = biological target: T2, Protein kinase C iota type (Homo sapiens); conditions: at 1 µM
# [14] = biological target: Protein kinase C theta type (Homo sapiens) (UniProt Q04759); conditions: at 0.1 µM
# Sequence of Protein kinase C theta type (Homo sapiens) (Q04759 whole entry, looked up): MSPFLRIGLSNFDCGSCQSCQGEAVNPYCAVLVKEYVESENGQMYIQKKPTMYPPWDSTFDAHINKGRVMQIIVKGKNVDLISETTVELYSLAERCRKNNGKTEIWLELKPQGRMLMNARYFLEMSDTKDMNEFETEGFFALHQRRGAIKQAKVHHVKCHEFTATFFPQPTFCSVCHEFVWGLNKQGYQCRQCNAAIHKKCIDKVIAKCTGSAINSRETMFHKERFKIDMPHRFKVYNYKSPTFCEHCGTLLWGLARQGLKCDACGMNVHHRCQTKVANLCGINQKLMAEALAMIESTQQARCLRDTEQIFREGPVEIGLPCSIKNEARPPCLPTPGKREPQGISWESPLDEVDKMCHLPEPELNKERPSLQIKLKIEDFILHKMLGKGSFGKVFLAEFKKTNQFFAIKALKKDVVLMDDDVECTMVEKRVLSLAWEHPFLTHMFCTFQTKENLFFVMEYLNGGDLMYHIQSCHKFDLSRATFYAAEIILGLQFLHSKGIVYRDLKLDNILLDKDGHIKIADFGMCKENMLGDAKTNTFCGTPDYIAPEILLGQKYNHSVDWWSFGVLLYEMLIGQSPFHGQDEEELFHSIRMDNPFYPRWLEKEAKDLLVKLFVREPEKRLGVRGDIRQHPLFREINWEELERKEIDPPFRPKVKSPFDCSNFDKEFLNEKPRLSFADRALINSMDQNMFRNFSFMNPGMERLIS
# [15] = biological target: Protein kinase C theta type (Homo sapiens) (UniProt Q04759); conditions: at 1 µM
# [16] = biological target: Protein kinase C beta type (Homo sapiens) (UniProt P05771); conditions: at 0.1 µM; remark: listed apart in the source
# [17] = biological target: Protein kinase C beta type (Homo sapiens) (UniProt P05771); conditions: at 1 µM; remark: listed apart in the source
# [18] = biological target: T3, Serine/threonine-protein kinase D1 (Homo sapiens) (UniProt Q15139); conditions: at 0.1 µM
# T3 sequence (whole entry): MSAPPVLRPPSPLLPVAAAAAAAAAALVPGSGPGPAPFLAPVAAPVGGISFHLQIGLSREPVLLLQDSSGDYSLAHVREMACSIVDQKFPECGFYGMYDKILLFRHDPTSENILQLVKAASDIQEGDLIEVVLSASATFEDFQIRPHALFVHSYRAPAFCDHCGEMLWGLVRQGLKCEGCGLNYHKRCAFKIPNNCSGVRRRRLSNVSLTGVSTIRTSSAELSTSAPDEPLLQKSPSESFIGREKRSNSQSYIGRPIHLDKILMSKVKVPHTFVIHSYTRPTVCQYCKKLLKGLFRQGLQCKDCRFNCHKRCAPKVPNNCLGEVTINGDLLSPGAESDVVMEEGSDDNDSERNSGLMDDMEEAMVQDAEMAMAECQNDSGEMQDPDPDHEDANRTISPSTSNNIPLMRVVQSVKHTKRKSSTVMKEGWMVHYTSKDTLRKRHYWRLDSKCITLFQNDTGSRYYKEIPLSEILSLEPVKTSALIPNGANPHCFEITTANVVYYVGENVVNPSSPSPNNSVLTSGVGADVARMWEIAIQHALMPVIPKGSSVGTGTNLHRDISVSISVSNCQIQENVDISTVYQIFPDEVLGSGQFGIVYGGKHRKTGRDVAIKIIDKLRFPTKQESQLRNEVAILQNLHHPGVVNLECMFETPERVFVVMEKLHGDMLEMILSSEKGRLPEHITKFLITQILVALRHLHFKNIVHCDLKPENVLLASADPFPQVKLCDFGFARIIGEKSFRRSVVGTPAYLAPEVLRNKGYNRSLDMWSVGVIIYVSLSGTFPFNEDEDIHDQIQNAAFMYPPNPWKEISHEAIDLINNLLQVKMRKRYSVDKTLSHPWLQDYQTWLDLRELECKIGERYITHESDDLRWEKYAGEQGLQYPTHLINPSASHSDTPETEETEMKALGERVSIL
# [19] = biological target: T3, Serine/threonine-protein kinase D1 (Homo sapiens); conditions: at 1 µM
# [20] = biological target: T4, Serine/threonine-protein kinase D2 (Homo sapiens) (UniProt Q9BZL6); conditions: at 0.1 µM;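 further: reported percent inhibition values are means, part of the GSK PKIS kinase panel screen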
# T4 sequence (whole entry): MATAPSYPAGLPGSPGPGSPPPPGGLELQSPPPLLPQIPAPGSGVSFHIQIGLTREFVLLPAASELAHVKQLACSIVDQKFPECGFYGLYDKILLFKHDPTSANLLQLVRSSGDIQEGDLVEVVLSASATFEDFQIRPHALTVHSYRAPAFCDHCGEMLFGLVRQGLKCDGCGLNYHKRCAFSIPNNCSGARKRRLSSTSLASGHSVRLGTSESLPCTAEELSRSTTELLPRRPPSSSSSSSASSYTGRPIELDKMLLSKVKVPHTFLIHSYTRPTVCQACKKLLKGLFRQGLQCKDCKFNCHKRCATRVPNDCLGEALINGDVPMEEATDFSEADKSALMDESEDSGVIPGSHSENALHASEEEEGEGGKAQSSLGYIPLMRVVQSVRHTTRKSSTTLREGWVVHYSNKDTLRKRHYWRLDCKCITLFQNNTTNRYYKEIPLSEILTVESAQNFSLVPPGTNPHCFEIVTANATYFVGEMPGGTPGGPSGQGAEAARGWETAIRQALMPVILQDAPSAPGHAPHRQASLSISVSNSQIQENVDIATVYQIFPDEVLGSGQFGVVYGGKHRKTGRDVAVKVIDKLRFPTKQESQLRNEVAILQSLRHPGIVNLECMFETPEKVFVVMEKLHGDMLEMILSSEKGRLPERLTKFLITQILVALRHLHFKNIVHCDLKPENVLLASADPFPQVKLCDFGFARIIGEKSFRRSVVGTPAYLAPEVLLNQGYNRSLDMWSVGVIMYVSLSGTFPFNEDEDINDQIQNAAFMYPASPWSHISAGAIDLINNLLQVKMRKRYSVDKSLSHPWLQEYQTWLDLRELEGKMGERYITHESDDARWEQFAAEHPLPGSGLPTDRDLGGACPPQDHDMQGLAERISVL
SMILES,inhibition [1] [%],inhibition [2] [%],inhibition [3] [%],inhibition [4] [%],inhibition [5] [%],inhibition [6] [%],inhibition [7] [%],inhibition [8] [%],inhibition [9] [%],inhibition [10] [%],inhibition [11] [%],inhibition [12] [%],inhibition [13] [%],inhibition [14] [%],inhibition [15] [%],inhibition [16] [%],inhibition [17] [%],inhibition [18] [%],inhibition [19] [%],inhibition [20] [%]
CCn1c(-c2nonc2N)nc2c(C#CC(C)(C)O)nc(OCCNC)cc21,1.35,11.6,49.2,0.49,3.55,4.85,29.9,78.9,95.4,-2.02,8.19,0.89,1.21,15.7,61.1,1.53,10.8,4.31,12.9,4.9
CCOc1nccc2c1nc(-c1nonc1N)n2CC,1.85,3.12,9.17,-0.03,1.03,11.6,39.7,7.44,24.1,3.01,0.08,3.07,0.84,2.98,6.45,3.06,5.23,3.37,1.82,1.9
COc1cccc(-n2ncc3c(N/N=C/c4ccc(C)cc4)ncnc32)c1,0.64,3.22,2.93,0.52,1.66,0.67,1.01,5.56,4.73,2.06,-9.04,1.65,1.86,3.03,4.16,1.4,2.79,6.31,10.7,6.6
Cc1ccc(C(=O)NC2CC2)cc1-c1ccc2[nH]ncc2c1,-3.15,-2.46,0.47,-0.47,0.07,-0.41,-0.31,-4.21,-3.72,-0.11,0.02,-1.83,-1.13,-1.64,0.05,-0.94,-0.69,-4.08,-2.68,-2.91
Cc1ccc(NC(=O)CC2CC2)cc1-c1ccc(C(=O)NCC2CC2)cc1,1.84,1.31,0.41,0.78,1.96,-0.34,2.08,3.52,4.84,2.09,6.55,0.93,-0.03,2.09,2.23,1,2.35,2.3,3.9,2.89
CN(C)CCCn1c(-c2nonc2N)nc2cnccc21,1.51,2.1,3.18,0.8,3.62,1.86,14.5,6.38,10,4.42,4.25,2.62,3.77,2.2,1.32,2.32,4.48,3.41,7.59,4.15
NC(=O)c1cccc(Nc2nccc(Nc3cccc(F)c3)n2)c1,-1.35,1.44,0.76,0.15,4.54,-2.22,-5.72,1.84,2.62,2.94,4.93,-0.38,-1.03,0.79,0.72,2.1,4.84,1.93,4.25,0.71
COc1cc(/C=N/Nc2ncnc3c2cnn3C(C)C)ccc1O,5.59,1.05,3.87,0.6,2.74,0.72,3.01,0.82,3.21,-1.82,5.96,1.94,1.52,1.33,4.03,1.47,4.67,1.79,1.16,1.45
O=C(Nc1ccc(Oc2ccc3[nH]c(NC(=O)c4ccco4)nc3c2)cc1)Nc1cc(C(F)(F)F)ccc1F,2.37,-0.33,0.09,-3.29,-2.22,-0.09,-1.32,1.15,-0.71,2.16,2.22,0.86,-0.83,-0.73,1.78,0.05,1.61,-3.35,-2.46,-3.46
COC(=O)c1cncc(/C=C/c2c(C)cc(O)cc2C)c1,-0.19,1.8,2.3,0.98,1.39,0.78,2.09,4.57,5.34,6.64,3.93,2.79,0.49,2.55,3.44,-1.36,2.82,3.37,5,3.87
N#Cc1cccc(Nc2nccc(-c3cnn4ncccc34)n2)c1,2.83,2.6,12.8,26.2,72.8,2.69,20,7.07,31.9,6.2,31.2,0.78,1.84,3.95,14.2,6.33,30.2,7.68,49.5,7.36
NC(=O)c1sc(-n2cnc3ccccc32)cc1OCc1ccccc1Br,1.27,1.4,4.48,1.58,2.92,-0.55,0.73,5.09,2.7,1.38,3.85,1.56,-0.46,1.86,2.63,1.02,2.96,5.36,9.59,7.73
NS(=O)(=O)c1ccc(-c2cc3ccncc3cc2OCc2ccccc2)cc1,3.11,1.4,0.52,0.12,1.77,0.43,3.25,4.33,3.62,1.21,4.49,0.19,0.28,1.18,2.98,0.66,1.74,2.19,2.75,2.47
